Experimental data reported in PubChem BioAssay (NCATS).
Results filed as inconclusive are left out. Entries that show only a call come without a potency. Active and inactive are the calls of the source. Calls come from the whole dose curve; as a rule, active = well fitted cell-killing curve with a large enough effect; inconclusive = small, poorly fitted or top-dose-only effect, or effect the other way; inactive = flat fitted curve, though single readings scatter.

test: qHTS assay for cell viability of the p53RE-bla HCT-116 cell line (AID 743292); details: p53RE-bla HCT-116 viability, ATP luminescence, 16 h; series mostly up to 95 µM; note: nearly all actives have a fitted effect of over 55% in size
Description: U.S. Tox21 Program National Center for Advancing Translational Sciences [NCATS] NIH Chemical Genomics Center [NCGC] U.S. Environmental Protection Agency [EPA] National Institutes of Environmental Health Sciences [NIEHS] National Toxicology Program [NTP] U.S. Food and Drug Administration [FDA] Tox21 Assay Overview: The CellTiter-Glo Luminescent Cell Viability Assay (Promega, Madison, WI) is a homogeneous method to determine the number of viable cells in culture based on quantitation of the ATP present, which signals the presence of metabolically active cells. This cell viability assay was used to screen environmental chemicals in the CellSensor p53RE-bla HCT-116 cell line (Invitrogen).
Tox21 Assay Protocol Summary: Cell viability after compound treatment was measured using a luciferase-coupled ATP quantitation assay (CellTiter-Glo viability assay, Promega, Madison, WI) in CellSensor p53RE-bla HCT-116 cell line (Invitrogen). Total intracellular ATP content corresponds to the number of metabolically competent cells after compound treatment. The cells were dispensed at 4,000 cells/5 uL/well in 1,536-well white/solid bottom assay plates using a Flying Reagent Dispenser (Aurora Discovery, San Diego, CA). The cells were incubated for 5 h at 37 C, followed by the addition of 23 nL of compounds dissolved in DMSO, positive controls or DMSO only using a pintool work station (Kalypsys, San Diego, CA). The assay plates were incubated for 16 h at 37 C, followed by the addition of 5 uL/well of CellTiter-Glo reagent. After 30 min incubation at room temperature, the luminescence intensity of the plates was measured using a ViewLux plate reader (PerkinElmer, Shelton, CT).
Potency is the fitted concentration of half-maximal effect.

SMILES	Potency
COC(=O)N(OC)c1ccccc1COc1ccn(-c2ccc(Cl)cc2)n1	inactive
CCOP(=S)(NC(C)C)Oc1ccccc1C(=O)OC(C)C (stereo not given)	inactive
Nc1nc(N)nc(Cl)n1	inactive
Cc1cc(Cl)ccc1N=CN(C)C	inactive
O=P(O)(O)CCCl	inactive
CCC(C)c1cc([N+](=O)[O-])cc([N+](=O)[O-])c1O (stereo not given)	inactive
CC(C)CC(C)Nc1ccc(Nc2ccccc2)cc1 (stereo not given)	inactive
COCC(=O)N(c1c(C)cccc1C)N1CCOC1=O	inactive
O=C=Nc1ccc(Cl)cc1	inactive
CO/N=C(/C(=O)OC)c1ccccc1COc1ccccc1C	inactive
CCOC(=O)Nc1cccc(OC(=O)Nc2ccccc2)c1	inactive
CNC(=O)Oc1cccc2c1OC(C)(C)C2O (stereo not given)	inactive
O=CNC(N1CCN(C(NC=O)C(Cl)(Cl)Cl)CC1)C(Cl)(Cl)Cl (stereo not given)	inactive
COC(=O)/C=C(\C)OP(=O)(OC)OC	inactive
O=S(=O)(O)C(F)(F)C(F)(F)C(F)(F)C(F)(F)C(F)(F)C(F)(F)F	inactive
CCOP(=O)(NC(C)C)Oc1ccc(S(C)=O)c(C)c1 (stereo not given)	inactive
CNC(=O)N(C)c1nc2ccccc2s1	inactive
CC(=O)[O-].CC(=O)[O-].O.O.[Cd+2]	inactive
CNC(=O)O/N=C(\SC)C(=O)N(C)C	inactive
CCNc1nc(NC(C)C)nc(OC)n1	inactive

SMILES	Potency
c1ccc2cc3c(cc2c1)-c1cccc2cccc-3c12	inactive
CCNC(=O)NC(=O)/C(C#N)=N/OC	inactive
CC(c1ccc(O)cc1)(c1ccc(O)cc1)c1ccc(O)cc1	inactive
CCOP(=S)(OCC)Oc1cnc2ccccc2n1	inactive
CCOC(=O)C(Cl)Cc1cc(-n2nc(C)n(C(F)F)c2=O)c(F)cc1Cl (stereo not given)	inactive
CCNc1nc(NC(C)(C)C)nc(SC)n1	inactive
CC(=NC#N)N(C)Cc1ccc(Cl)nc1	inactive
N#CC(CCc1ccc(Cl)cc1)(Cn1cncn1)c1ccccc1 (stereo not given)	inactive
COc1cc(OC)nc(Sc2cccc(Cl)c2C(=O)O)n1	inactive
CNc1cnn(-c2cccc(C(F)(F)F)c2)c(=O)c1Cl	inactive
C/C=C(\C)C(=O)O[C@H]1C[C@@H](OC(C)=O)[C@@]2(C(=O)OC)CO[C@H]3[C@@H](O)[C@@](C)([C@]45O[C@@]4(C)[C@H]4C[C@@H]5O[C@@H]5OC=C[C@@]54O)[C@H]4[C@]1(CO[C@]4(O)C(=O)OC)[C@@H]32	inactive
CCSC(C)CC1CC(=O)C(/C(CC)=N/OC/C=C/Cl)=C(O)C1 (stereo not given)	inactive
CCOc1nc(C(Cl)(Cl)Cl)ns1	inactive
COC(=O)c1ccccc1CS(=O)(=O)NC(=O)Nc1nc(OC)cc(OC)n1	inactive
ClCc1ccccc1Cl	inactive
CCOP(=S)(OCC)Oc1ccc(S(C)=O)cc1 (stereo not given)	inactive
CC(C)(C#N)N=NC(C)(C)C#N	inactive
CCCN(CCOc1c(Cl)cc(Cl)cc1Cl)C(=O)n1ccnc1	inactive
ClC1=C(Cl)[C@@]2(Cl)[C@H]3C[C@@H](Cl)[C@H](Cl)[C@H]3[C@@]1(Cl)C2(Cl)Cl	50.1 µM (active)
COc1cc(OC)nc(NC(=O)NS(=O)(=O)c2ncccc2OCC(F)(F)F)n1	inactive
